Measured values taken from PubChem BioAssay (Tox21).
Inconclusive results are not listed. Active and inactive are the calls of the source. Unless noted, calls follow the shape of the dose curve; as a rule, active = well fitted curve in the direction sought with a large enough effect in the repeat runs; inconclusive = weak or mixed curves; inactive = no such curve, though single readings can be large; an effect the other way counts as inactive or inconclusive.

Columns and labels:
[1] = qHTS assay for small molecules that induce genotoxicity in human embryonic kidney cells expressing luciferase-tagged ATAD5 (AID 651632); also: nearly all actives have a fitted effect of over 15% in size; also: potency is read from the fitted curve at half-maximal effect
Method in brief: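 Concentration-response screen for ATAD5 upregulation in HEK293T luciferase reporter cells; 16 hr treatment at 37C, then luminescence after 30 min with Amplite at room temperature.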

[2] = qHTS assay for small molecule agonists of the p53 signaling pathway - cell viability (AID 651633; calls by dose curve;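 also: p53RE-bla HCT reporter cells with a stable beta-lactamase p53 reporter; series mostly up to about 83 µM; nearly all actives have a fitted effect of over 30% in size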)
Method in brief: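 p53RE-bla cells were treated with compound for 16 hours at 37 C. Cytotoxicity was then measured as CellTiter-Glo luminescence after 30 min at room temperature.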

[3] = qHTS assay for small molecules that induce genotoxicity in human embryonic kidney cells expressing luciferase-tagged ATAD5 - cell viability (AID 651634; calls by dose curve; also: nearly all actives have a fitted effect of over 25% in size)
Method in brief: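 15.5 hr compound or vehicle exposure of HEK293T cells expressing luciferase-tagged ATAD5 at 37C; live-cell protease activity is read by fluorescence after 30 min of CellTiter-Fluor.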

[4] = qHTS assay for small molecule disruptors of the mitochondrial membrane potential - cell viability (AID 720634; calls by dose curve; also: nearly all actives have a fitted effect of over 20% in size; also: potency is read from the fitted curve at half-maximal effect)
Method in brief: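 In this qHTS format, HepG2 cells plated overnight were pinned with compound, incubated 1 hr, and assayed for ATP luminescence with CellTiter-Glo after m-MPI dye addition.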

[5] = qHTS assay to test for compound auto fluorescence at 590 nm (red) in HepG2 cells (AID 720674)
Method in brief: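 HepG2 cells, 2,000 per well in MEM with 10% FBS, attached overnight at 37 C, then got 23 nL compound or DMSO. After 1 hr at 37 C, 5% CO2, red fluorescence was read at 540/590 nm against Rose Bengal sodium as reference.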

[6] = qHTS assay to test for compound auto fluorescence at 535 nm (green) in HepG2 cells (AID 720675)
[7] = qHTS assay to test for compound auto fluorescence at 460 nm (blue) in HEK293 cells (AID 720678)
Method in brief: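 HEK293 cells (2,000 per well, medium with 10% dialyzed FBS) attached for 4-5 hr at 37C, then received compound and stood overnight at 37C, 5% CO2. Blue fluorescence was read at Ex/Em 405/460 nm and expressed relative to triamterene.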

[8] = qHTS assay to test for compound auto fluorescence at 590 nm (red) in HEK293 cells (AID 720679)
Method in brief: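 HEK293 cells (2,000/well, medium with 10% dialyzed FBS) attached for 4-5 hr at 37C, received 23 nL compound and were incubated overnight at 37C, 5% CO2. Red fluorescence was then read at 540/590nm Ex/Em, referenced to Rose Bengal sodium.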

[9] = qHTS assay to test for compound auto fluorescence at 460 nm (blue) in HEK293 cell free culture (AID 720681)
Method in brief: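 Compounds were added to cell-free DMEM with 10% FBS and fluorescence read directly. The blue channel used 405 nm excitation and 460 nm emission, with triamterene as the reference fluorophore.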

[10] = qHTS assay to test for compound auto fluorescence at 535 nm (green) in HEK293 cell free culture (AID 720682)
Method in brief: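 Fluorescein serves as the green reference fluorophore; each compound's intrinsic emission at 535 nm (excitation 485 nm) is reported as an equivalent amount of that dye, measured in serum-containing DMEM without cells.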

[11] = qHTS assay to test for compound auto fluorescence at 590 nm (red) in HEK293 cell free culture (AID 720683)
Method in brief: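 Cell-free wells of DMEM with 10% FBS received compound, and intrinsic fluorescence was read at excitation/emission 540/590 nm. Values expressed as equivalence to Rose Bengal sodium.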

[12] = qHTS assay to test for compound auto fluorescence at 590 nm (red) in HepG2 cell free culture (AID 720684)
Method in brief: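 Auto fluorescence equivalency versus Rose Bengal sodium, red channel Ex/Em 540/590 nm; compounds in cell-free MEM/10% FBS; DMSO vehicle control.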

[13] = qHTS assay to test for compound auto fluorescence at 535 nm (green) in HepG2 cell free culture (AID 720686)
[14] = qHTS assay to test for compound auto fluorescence at 460 nm (blue) in HepG2 cells (AID 720687)
Method in brief: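 HepG2 cells in MEM with 10% FBS, attached overnight at 37 C, were exposed to compound or DMSO for 1 hr at 37 C, 5% CO2. Blue fluorescence was read at 405/460 nm, with triamterene as reference fluorophore.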

[15] = biological target: Glucocorticoid receptor (Homo sapiens) (UniProt P04150); assay: qHTS assay to identify small molecule agonists of the glucocorticoid receptor (GR) signaling pathway (AID 720691; active = well fitted activation curve with a large enough effect in the signal ratio in the repeat runs, not every such curve was filed as active; the % refers to the signal ratio)
Chain of Glucocorticoid receptor (Homo sapiens) (P04150 whole entry, looked up): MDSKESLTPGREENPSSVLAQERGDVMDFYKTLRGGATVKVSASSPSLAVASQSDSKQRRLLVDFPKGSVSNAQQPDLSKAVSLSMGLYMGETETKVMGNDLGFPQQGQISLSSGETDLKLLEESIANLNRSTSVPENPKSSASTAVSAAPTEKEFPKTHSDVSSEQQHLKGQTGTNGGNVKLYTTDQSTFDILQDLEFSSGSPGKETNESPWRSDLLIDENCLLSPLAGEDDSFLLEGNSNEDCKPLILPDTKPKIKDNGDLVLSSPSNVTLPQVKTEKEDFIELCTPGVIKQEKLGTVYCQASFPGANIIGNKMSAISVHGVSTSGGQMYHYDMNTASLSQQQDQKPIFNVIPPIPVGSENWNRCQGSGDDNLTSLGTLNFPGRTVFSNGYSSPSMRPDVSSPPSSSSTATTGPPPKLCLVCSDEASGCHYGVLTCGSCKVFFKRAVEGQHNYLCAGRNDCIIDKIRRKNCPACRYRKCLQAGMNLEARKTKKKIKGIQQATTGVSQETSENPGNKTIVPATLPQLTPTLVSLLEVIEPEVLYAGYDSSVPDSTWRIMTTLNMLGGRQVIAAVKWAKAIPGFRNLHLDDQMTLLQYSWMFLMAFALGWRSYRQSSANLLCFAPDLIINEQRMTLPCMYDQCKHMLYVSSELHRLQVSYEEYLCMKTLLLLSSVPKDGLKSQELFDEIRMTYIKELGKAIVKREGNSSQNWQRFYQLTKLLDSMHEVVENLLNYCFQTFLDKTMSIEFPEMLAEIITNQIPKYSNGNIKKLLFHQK
Method in brief: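 Measures GR pathway activation through a GRE-beta-lactamase reporter stably integrated in HeLa cells, with 18 h compound treatment at 37 C and fluorescence detection using a FRET substrate.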

[16] = biological target: Glucocorticoid receptor (Homo sapiens) (UniProt P04150); assay: qHTS assay to identify small molecule antagonists of the glucocorticoid receptor (GR) signaling pathway (AID 720692; active = well fitted inhibition curve with a large enough effect in the signal ratio in the repeat runs, not every such curve was filed as active; the % refers to the signal ratio)
Method in brief: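 Tox21 10K library screened in concentration-response for blockade of dexamethasone (5 nM final)-induced GRE-bla reporter activity in HeLa cells; 18 h treatment, fluorescence read.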

[17] = qHTS assay for small molecule disruptors of the mitochondrial membrane potential (AID 720635); also: potency is read from the fitted curve at half-maximal effect
Method in brief: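 HepG2 cells exposed to compound 1 hr at 37C, then Mito-MPS dye 30 min. Ratio read of aggregate (540/590 nm) versus monomer (490/535 nm) fluorescence.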

[18] = qHTS assay to test for compound auto fluorescence at 535 nm (green) in HEK293 cells (AID 720680)
[19] = qHTS assay to test for compound auto fluorescence at 460 nm (blue) in HepG2 cell free culture (AID 720685)
Method in brief: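 Cell-free plates of MEM plus 10% FBS received 23 nL compound or DMSO vehicle; blue-channel (405/460 nm) intensity scored against triamterene as reference fluorophore.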

Measured: Potency

CC1(O)CSC(C)(O)CS1 (stereo not given)
not listed: [17] | [18] | [19]
inactive: all other assays above

Cc1nnc(SCC2=C(C(=O)O)N3C(=O)[C@@H](NC(=O)Cn4cnnn4)[C@H]3SC2)s1
not listed: [15] | [16] | [19]
inactive: all other assays above

O=c1oc2c(O)c(O)cc3c(=O)oc4c(O)c(O)cc1c4c23
inactive: all assays above

CCCCCCCOC(=O)CCC
not listed: [2] | [16]
inactive: all other assays above

CC(=O)OC1C2(C)CCC(C2)C1(C)C (stereo not given)
not listed: [16]
inactive: all other assays above

CC(C)O
not listed: [2] | [15] | [16] | [19]
inactive: all other assays above

CC1CN(c2ccccc2)NC1=O (stereo not given)
not listed: [16] | [17]
inactive: all other assays above

Nc1ccc(Oc2ccc(N)c(N)c2)cc1
active: [1] 30.6 µM | [17] 17.2 µM
not listed: [16]
inactive: all other assays above

CC1=NN(c2cc(Cl)c(S(=O)(=O)O)cc2Cl)C(=O)C1N=Nc1ccc(S(=O)(=O)O)cc1 (stereo not given)
not listed: [3] | [14] | [15] | [16]
inactive: all other assays above

COc1ccc2nc(NC(=O)Nc3ccccc3)sc2c1
active: [1] 0.75 µM | [4] 6.68 µM | [17] 1.19 µM
not listed: [16] | [19]
inactive: all other assays above

c1ccc(CN(CC2=NCCN2)c2ccccc2)cc1
not listed: [15] | [16] | [18] | [19]
inactive: all other assays above

NS(=O)(=O)c1cc(-c2nn[nH]n2)c(NCc2cccs2)cc1Cl
not listed: [17]
inactive: all other assays above

CCOc1ccc(OCC)c(Cl)c1
not listed: [16] | [17]
inactive: all other assays above

CC1=C(CC(=O)O)c2cc(F)ccc2/C1=C\c1ccc(S(C)(=O)=O)cc1
not listed: [2] | [15] | [16] | [17] | [19]
inactive: all other assays above

CCN(CC)CCOc1ccc(Cc2ccccc2)cc1
not listed: [2] | [15] | [16] | [17] | [18] | [19]
inactive: all other assays above
